The source of these data is ChEMBL document CHEMBL2218924, “A broad activity screen in support of a chemogenomic map for kinase signalling research and drug discovery” (Biochem J, 2013).

In experiment [1] the target is Tyrosine-protein kinase Lck (Homo sapiens) (UniProt P06239). The settings on record: at 10 µM.
Experiment [2] shares this target. The settings on record: at 1 µM.
The target is the same in experiment [3]. The note with it: at 10 µM. The source holds these as a separate data set.
In experiment [4] the target is Tyrosine-protein kinase Lyn (Homo sapiens) (UniProt P07948). The settings on record: at 1 µM.
Experiment [5] shares this target. The note with it: at 10 µM.
Experiment [6] has as its target Mitogen-activated protein kinase 3 (Homo sapiens) (UniProt P27361). The note with it: at 1 µM.
The target is the same in experiment [7]. The settings on record: at 10 µM.
In experiment [8] the target is MAP kinase-activated protein kinase 2 (Homo sapiens) (UniProt P49137). The settings on record: at 1 µM.
Experiment [9] concerns the target Mitogen-activated protein kinase 1 (Homo sapiens) (UniProt P28482). The note with it: at 1 µM.
Experiment [10] shares this target. The settings on record: at 10 µM.

Sequence of Mitogen-activated protein kinase 1 (Homo sapiens) (P28482 whole entry): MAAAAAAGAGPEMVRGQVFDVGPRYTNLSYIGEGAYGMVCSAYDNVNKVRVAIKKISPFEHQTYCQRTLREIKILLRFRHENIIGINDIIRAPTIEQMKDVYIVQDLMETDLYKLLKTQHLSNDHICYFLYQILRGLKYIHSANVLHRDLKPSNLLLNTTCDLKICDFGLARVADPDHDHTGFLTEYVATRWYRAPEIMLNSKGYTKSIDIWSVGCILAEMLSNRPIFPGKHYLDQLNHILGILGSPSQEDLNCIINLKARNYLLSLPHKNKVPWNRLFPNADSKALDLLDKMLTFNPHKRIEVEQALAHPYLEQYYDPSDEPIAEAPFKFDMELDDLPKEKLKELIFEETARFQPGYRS
Sequence of Mitogen-activated protein kinase 3 (Homo sapiens) (P27361 whole entry): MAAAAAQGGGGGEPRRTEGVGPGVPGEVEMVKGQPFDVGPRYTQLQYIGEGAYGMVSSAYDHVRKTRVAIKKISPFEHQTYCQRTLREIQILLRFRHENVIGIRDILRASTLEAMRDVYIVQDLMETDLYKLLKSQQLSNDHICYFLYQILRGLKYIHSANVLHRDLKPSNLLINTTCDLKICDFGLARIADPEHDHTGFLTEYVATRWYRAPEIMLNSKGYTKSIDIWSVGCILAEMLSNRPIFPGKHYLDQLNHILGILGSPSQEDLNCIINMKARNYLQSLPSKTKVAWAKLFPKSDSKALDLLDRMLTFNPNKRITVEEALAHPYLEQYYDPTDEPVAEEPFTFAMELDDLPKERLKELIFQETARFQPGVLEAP
Sequence of Tyrosine-protein kinase Lck (Homo sapiens) (P06239 2-509 limits assumed): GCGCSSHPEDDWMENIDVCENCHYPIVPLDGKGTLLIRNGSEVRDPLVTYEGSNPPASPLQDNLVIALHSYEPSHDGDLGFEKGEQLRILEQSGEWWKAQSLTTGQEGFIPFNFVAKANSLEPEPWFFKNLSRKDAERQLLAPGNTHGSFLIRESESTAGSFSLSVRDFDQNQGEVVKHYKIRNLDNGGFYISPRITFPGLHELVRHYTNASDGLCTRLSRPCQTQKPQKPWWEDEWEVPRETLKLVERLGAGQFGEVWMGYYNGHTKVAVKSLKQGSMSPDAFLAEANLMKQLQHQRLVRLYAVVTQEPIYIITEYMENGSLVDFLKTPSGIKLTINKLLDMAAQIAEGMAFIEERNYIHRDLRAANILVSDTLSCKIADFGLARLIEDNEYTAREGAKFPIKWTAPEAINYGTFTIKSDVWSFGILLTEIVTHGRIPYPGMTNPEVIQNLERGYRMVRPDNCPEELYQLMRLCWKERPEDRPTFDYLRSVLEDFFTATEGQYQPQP
Sequence of MAP kinase-activated protein kinase 2 (Homo sapiens) (P49137 whole entry, looked up): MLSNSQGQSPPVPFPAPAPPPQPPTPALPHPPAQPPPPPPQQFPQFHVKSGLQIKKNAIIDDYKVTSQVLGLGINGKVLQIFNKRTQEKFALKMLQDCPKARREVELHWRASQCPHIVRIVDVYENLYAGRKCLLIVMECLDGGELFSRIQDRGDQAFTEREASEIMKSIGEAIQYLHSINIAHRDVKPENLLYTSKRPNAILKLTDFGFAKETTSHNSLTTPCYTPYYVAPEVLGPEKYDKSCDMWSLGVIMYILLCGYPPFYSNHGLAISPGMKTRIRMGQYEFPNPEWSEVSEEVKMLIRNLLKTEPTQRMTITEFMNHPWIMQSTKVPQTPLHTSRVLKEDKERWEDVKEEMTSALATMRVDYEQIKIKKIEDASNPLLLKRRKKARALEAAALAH
Sequence of Tyrosine-protein kinase Lyn (Homo sapiens) (P07948 2-512 limits assumed): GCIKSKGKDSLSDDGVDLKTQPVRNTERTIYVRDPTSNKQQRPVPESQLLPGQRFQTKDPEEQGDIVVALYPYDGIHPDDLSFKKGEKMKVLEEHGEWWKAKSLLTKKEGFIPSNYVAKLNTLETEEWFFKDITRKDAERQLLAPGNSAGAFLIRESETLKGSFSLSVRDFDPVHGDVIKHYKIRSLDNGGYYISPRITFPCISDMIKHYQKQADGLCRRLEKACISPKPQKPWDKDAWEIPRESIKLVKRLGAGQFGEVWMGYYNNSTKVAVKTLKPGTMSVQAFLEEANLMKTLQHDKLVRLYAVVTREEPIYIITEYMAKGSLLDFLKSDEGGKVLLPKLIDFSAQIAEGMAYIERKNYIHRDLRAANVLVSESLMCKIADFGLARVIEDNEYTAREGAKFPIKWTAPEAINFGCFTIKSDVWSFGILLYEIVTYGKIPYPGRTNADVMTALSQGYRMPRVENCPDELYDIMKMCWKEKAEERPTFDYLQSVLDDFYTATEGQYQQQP

Regarding `c1ccc(-c2cnc(Nc3ccc(OCCN4CCCC4)cc3)s2)cc1`, the residual activity in [1] is 19%; in [2], 36%; in experiment [3], 5%; in [4], 29%; in experiment [5] it was 4%.
For the compound `CCCCc1c(-c2ccc(O)cc2)[nH]c2nccnc12`, the residual activity worked out at 50% in experiment [1]; 63% in experiment [2]; 59% in experiment [3]; 96% in experiment [6]; 73% in [7]; 98% in experiment [8].
Take `O=C1Nc2ccc(Cl)cc2/C1=C/c1cc(Cl)c(O)c(Cl)c1`: the residual activity in [1] was 53%; in [2] it was 74%; in [3], 51%; in experiment [4] it was 81%; in [5], 23%; in [6] it was 76%. Moreover, the residual activity was determined as 70% in [7] and 67% in experiment [8].
With `O=C(CCCc1ccc(-c2ccccc2F)cc1)Nc1ccc(O)cc1`, the residual activity is 58% in experiment [1]; 99% in experiment [2]; 88% in experiment [3]; 97% in experiment [4]; 85% in [5]; 100% in [6]. Besides, the residual activity amounted to 88% in [7], 106% in [9], 92% in [10] and 95% in experiment [8].
Take `COc1ccc(CNC(=O)Nc2ncc([N+](=O)[O-])s2)cc1`: the residual activity in experiment [1] was found to be 37%; in [2], 6%; in experiment [3] it was 9%; in experiment [9] it was 120%; in experiment [10], 101%.
On to `O=C(NC(NC(=S)Nc1ccc(F)c([N+](=O)[O-])c1)C(Cl)(Cl)Cl)C(c1ccccc1)c1ccccc1` (configuration not stated), for which the residual activity in experiment [1] was determined as 55%; in experiment [2], 86%; in experiment [3] it was 74%; in experiment [4] it was 89%; in experiment [5], 66%; in [6], 82%. The residual activity in experiment [7] was 82%; in [8], 90%.
`Nc1ncnc2c1c(-c1ccc(Oc3ccccc3)cc1)cn2C1CCCC1`: the residual activity is -1% in experiment [1]; -3% in experiment [2]; 2% in [3]; 0% in [4]; 1% in experiment [5]; 76% in experiment [6]. For the same compound, the residual activity was found to be 66% in experiment [7], 106% in experiment [9], 93% in [10] and 82% in [8].
For `CSc1nc(-c2ccc(F)cc2)c(-c2ccnc(NC(C)c3ccccc3)c2)[nH]1` (configuration not stated), the residual activity was found to be 62% in experiment [1]; 37% in experiment [3]; 52% in experiment [4]; 29% in experiment [5]; 79% in experiment [8].
With `CCCCc1c(-c2ccc(OC)cc2)[nH]c2nccnc12`, the residual activity in [1] is 63%; in experiment [2], 63%; in [3], 82%; in [4], 37%; in [5] it was 11%; in [9], 117%. Further, the residual activity in experiment [10] came to 105%; in experiment [8], 89%.
With `O=C(c1ccccc1)c1ccc(N2CCOCC2)cc1O`, the residual activity stood at 94% in [1]; 96% in experiment [2]; 78% in [3]; 85% in [4]; 72% in experiment [5]; 90% in experiment [6]. Further, the residual activity in experiment [7] was found to be 89%; in experiment [8], 73%.
For the compound `COc1cc2nccc(Oc3ccc(NC(=S)NC(=O)c4ccccc4C)cc3)c2cc1OC`, the residual activity in experiment [1] is -1%; in experiment [2], 0%; in [3] it was 0%; in [4] it was 0%; in experiment [5], 0%; in [6], 83%. In addition, the residual activity in [7] amounted to 82%; in [9], 93%; in experiment [10], 87%; in experiment [8], 73%.
Regarding `O=C(c1cc2cc(O)ccc2[nH]1)c1cc2cc(O)ccc2[nH]1`, the residual activity in experiment [1] is 2%; in experiment [2] it was 22%; in experiment [3] it was 7%; in experiment [4], 6%; in [5], -1%; in experiment [6], 82%. Besides, the residual activity in [7] and in experiment [8] was 64% throughout.
For `O=c1cc(N2CCNCC2)oc2c(-c3ccccc3)cccc12`, the residual activity in [1] came out at 85%; in experiment [2], 92%; in [3] it was 88%; in [5], 71%; in experiment [6], 86%; in experiment [7], 87%. In addition, the residual activity in [9] was 101%; in experiment [8], 94%.
As to `O=C1C(Cl)=C(N2C(=O)CCC2=O)C(=O)c2ccccc21`, the residual activity is 99% in experiment [1]; 93% in [3]; 87% in experiment [4]; 84% in experiment [5]; 102% in experiment [6]; 91% in [7]. Further, the residual activity in experiment [8] is 69%.
As to `COc1ccc2c(c1)c(C1=C(c3c[nH]c4ccccc34)C(=O)NC1=O)cn2CCCN(C)C`, the residual activity in [1] was determined as 25%; in experiment [2], 65%; in experiment [3] it was 27%; in experiment [4], 63%; in experiment [5], 13%; in [6] it was 104%. Moreover, the residual activity came out at 82% in [7] and 114% in experiment [9].
`O=C1NC(=O)c2c1c1c3ccccc3[nH]c1n1cncc21`: the residual activity worked out at 49% in experiment [1]; 72% in experiment [2]; 47% in experiment [3]; 57% in experiment [4]; 19% in experiment [5]; 86% in experiment [6]. The results for the residual activity in experiment [7], in experiment [10] and in experiment [8] were 90%, 98% and 79%, respectively.
Regarding `CC(C)(C)n1nc(Cc2cccc3ccccc23)c2c(N)ncnc21`, the residual activity in experiment [1] is 6%; in [2], 44%; in [3] it was 12%; in experiment [4] it was 10%; in [5], 1%; in experiment [6], 78%. In addition, the residual activity in [7] was 51%; in experiment [9] it was 81%; in [10], 41%.
As for `O=C1NC(=O)C(c2cn(CCCn3ccnc3)c3ccccc23)=C1Nc1ccccc1`, the residual activity in [1] stood at 65%; in experiment [3], 66%; in experiment [5], 39%; in [7] it was 70%; in experiment [9], 104%; in experiment [10] it was 110%. The residual activity in [8] came out at 100%.
`COc1ccc(-c2cnc3c(-c4ccsc4)cnn3c2)cc1`: the residual activity in experiment [1] was found to be 123%; in experiment [2], 93%; in experiment [3] it was 91%; in experiment [4], 98%; in experiment [5], 95%; in experiment [6], 84%. Besides, the residual activity in [7] and in experiment [8] was 91% each time.
`O=c1cc(N2CCOCC2)oc2c1ccc1ccccc12`: the residual activity in [1] worked out at 101%; in experiment [2], 89%; in experiment [3], 88%; in experiment [4], 103%; in experiment [5] it was 90%; in experiment [6], 101%. Moreover, the residual activity in [7] worked out at 80%; in experiment [9], 103%; in experiment [10] it was 106%; in experiment [8], 100%.
Consider `CCCC(=O)Oc1ccc2[nH]c(C(=O)c3cc4ccccc4[nH]3)cc2c1`, for which the residual activity in experiment [1] was determined as 73%; in experiment [2], 80%; in experiment [3], 76%; in experiment [4], 61%; in experiment [5], 31%; in experiment [6] it was 77%. Also, the residual activity stood at 80% in [7], 100% in experiment [9], 104% in [10] and 75% in [8].
With `O=C1NC(=O)C(c2c[nH]c3ccccc23)=C1c1c[nH]c2ccccc12`, the residual activity stood at 37% in experiment [1]; 41% in experiment [3]; 82% in experiment [4]; 32% in experiment [5]; 61% in experiment [7]; 98% in experiment [8].
Consider `O=C1Nc2ccccc2/C1=C\c1c(Cl)[nH]c2ccccc12`, for which the residual activity in [1] was found to be 48%; in [3], 55%; in [5], 62%; in experiment [9], 121%.
Consider `NCCNc1ncc(C(N)=O)c(Nc2cccc(C(F)(F)F)c2)n1`, for which the residual activity came out at 37% in experiment [1]; 82% in [2]; 29% in experiment [3]; 27% in experiment [4]; 3% in experiment [5]; 72% in experiment [6]. Besides, the figures for the residual activity in experiment [7] and in experiment [10] were 40% and 43%, respectively.
As for `COc1cc2ncnc(Nc3cccc(Cl)c3)c2cc1OC`, the residual activity stood at 12% in experiment [1]; 49% in experiment [2]; 15% in experiment [3]; 10% in [4]; 1% in experiment [5]; 65% in [7]. Also, the results for the residual activity in experiment [9], in experiment [10] and in experiment [8] were 101%, 80% and 108%, respectively.
As for `COc1cc2nccc(Oc3ccc(NC(=O)Nc4cc(C)on4)c(Cl)c3)c2cc1OC`, the residual activity in experiment [1] is 1%; in [2], -2%; in [3], 1%; in experiment [4], -1%; in experiment [5] it was 2%; in experiment [9], 103%. For the same compound, in [10], the residual activity turned out to be 104%.
For `O=C(O)/C=C/c1cc(Br)c(Br)c(Br)c1Br`, the residual activity in experiment [1] came out at 95%; in experiment [3] it was 80%; in experiment [4] it was 70%; in experiment [5] it was 63%; in [6], 106%; in [7], 104%. Also, the residual activity in [8] was found to be 93%.
For `CC(C)N(CCC(=O)c1ccc2ccccc2c1)Cc1ccccc1`, the residual activity in experiment [1] stood at 77%; in [6], 85%; in experiment [7], 76%.
For `CCN(CC)CCNC(=O)c1c(C)[nH]c(/C=C2\C(=O)Nc3ccc(Cl)cc32)c1C`, the residual activity was 2% in [1]; 6% in experiment [2]; -1% in experiment [3]; 2% in experiment [4]; 3% in experiment [5]; 115% in experiment [7].
Consider `Nc1nc(Nc2ccc(S(N)(=O)=O)cc2)nn1C(=O)c1c(F)cccc1F`, for which the residual activity in [1] came to 29%; in experiment [2], 66%; in experiment [3] it was 18%; in experiment [4], 40%; in [5], 11%; in [6] it was 102%.
With `Nc1ncnc2[nH]nc(Nc3ccc(F)cc3)c12`, the residual activity was found to be 14% in experiment [1]; 31% in experiment [2]; 19% in experiment [3]; 19% in experiment [4]; 3% in experiment [5]; 90% in experiment [6]. Besides, the residual activity turned out to be 43% in [7], 101% in experiment [9], 67% in [10] and 75% in [8].
For the compound `CC(C)c1nn(-c2c(Cl)cccc2Cl)c2nc(Cc3ccc(OCCO)cc3)[nH]c(=O)c12`, the residual activity in experiment [1] was 85%; in experiment [3], 88%; in experiment [4], 81%; in experiment [5], 36%; in [6], 94%; in experiment [7] it was 73%. The residual activity in [10] is 89%; in experiment [8], 80%.
For `COc1ccc(COc2ccc(Cc3cnc(N)nc3N)cc2OC)cc1`, the residual activity in experiment [1] worked out at 77%.
